Compound activity as filed in PubChem.
miR122 inh: miR-122 sensor activation | 0.14% of 340,000 active | AID 623901 | Huh7 psiCHECK-miR122 Renilla luciferase sensor, 48 h | activation, % at 12.5 µM;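 active = mean activation of 30% or more, with every replicate also reaching 30%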;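 also: 0% = median of neutral control wells and 100% = median of positive control wells; higher luciferase signal means stronger suppression of miR-122 activity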
Starred values were filed as active, the others as inactive. The entries come from a sample that favours hits as a whole.

SMILES	miR122 inh
C[C@@H]1CN([C@@H](C)CO)C(=O)c2cc(-c3cccc(F)c3)cnc2O[C@@H]1CN(C)C(=O)c1cccc(F)c1	5
C[C@H](CO)N1C[C@H](C)[C@@H](CN(C)Cc2ccc(C(F)(F)F)cc2)Oc2c(NC(=O)C3CCCCC3)cccc2C1=O	-122
COc1ccc(NS(=O)(=O)c2cc(OC)ccc2OC)cc1	-130
COc1ccccc1S(=O)(=O)Nc1cccc(S(=O)(=O)N2CCCC2)c1	-77
C[C@@H](O)C#Cc1cnc2c(c1)C(=O)N([C@@H](C)CO)C[C@H](C)[C@@H](CN(C)C(=O)CN(C)C)O2	6
Cc1nn(C)cc1NC(=O)C[C@@H]1CC[C@H]2[C@@H](COc3ccc(NC(=O)Nc4cccc(Cl)c4)cc3C(=O)N2C)O1	48*
Cc1ccc(S(=O)(=O)N(C)C[C@@H]2Oc3ccc(NC(=O)Nc4ccc(C(F)(F)F)cc4)cc3CC(=O)N([C@H](C)CO)C[C@@H]2C)cc1	-123
C[C@H]1CN([C@@H](C)CO)S(=O)(=O)c2ccc(-c3ccncc3)cc2O[C@@H]1CN(C)Cc1cncnc1	-9
C/C=C/c1ccc2c(c1)O[C@@H](CN(C)C(=O)c1ccc3c(c1)OCO3)[C@@H](C)CN([C@@H](C)CO)S2(=O)=O	-1
O=C(Nc1ccc(F)cc1)N1C[C@H]2[C@@H](c3ccccc31)[C@H](CO)N2C(=O)c1ccncc1	50*
C/C=C/c1ccc2c(c1)O[C@H](CN(C)C(=O)c1cccnc1)[C@H](C)CN([C@H](C)CO)S2(=O)=O	-5
C[C@@H]1CN([C@@H](C)CO)S(=O)(=O)c2ccc(-c3cncnc3)cc2O[C@H]1CN(C)Cc1cncnc1	1
C[C@H]1CN([C@@H](C)CO)C(=O)c2cc(C#CC(C)(C)O)cnc2O[C@H]1CN(C)Cc1cncnc1	-109
C[C@@H]1CN([C@@H](C)CO)C(=O)c2cc(C#CC3(O)CCCC3)cnc2O[C@H]1CN(C)C(=O)Cc1ccccc1	-4
C[C@@H]1CN([C@H](C)CO)C(=O)c2cc(-c3cccnc3)cnc2O[C@@H]1CN(C)C(=O)C1CC1	7
O=C1/C(=C/c2ccncc2)CCC/C1=C\c1ccncc1	78*
COc1ccc(NC(=O)N(C)C[C@@H]2Oc3ncc(-c4cc5ccccc5o4)cc3C(=O)N([C@H](C)CO)C[C@@H]2C)cc1	8
Cc1ccc(S(=O)(=O)N(C)C[C@H]2Oc3cc(-c4cccc(F)c4)ccc3S(=O)(=O)N([C@H](C)CO)C[C@H]2C)cc1	-12
C[C@H]1CN([C@@H](C)CO)S(=O)(=O)c2ccc(-c3ccc(F)cc3)cc2O[C@H]1CN(C)C(=O)C1CCOCC1	-7
C[C@H](CO)N1C[C@H](C)[C@@H](CN(C)CC2CCCCC2)Oc2c(NC(=O)c3ccncc3)cccc2C1=O	-127
C[C@@H]1CN([C@H](C)CO)C(=O)Cc2cc(NC(=O)Nc3cccc4ccccc34)ccc2O[C@@H]1CN(C)C(=O)Nc1cccc2ccccc12	-99
C/C=C/c1cnc2c(c1)C(=O)N([C@H](C)CO)C[C@@H](C)[C@@H](CN(C)C(=O)Cc1cccnc1)O2	-15
C[C@@H]1CN([C@H](C)CO)S(=O)(=O)c2ccc(-c3ccncc3)cc2O[C@H]1CN(C)Cc1ccccc1	-8
CNC[C@@H]1Oc2cc(C#Cc3cccc(OC)c3)ccc2S(=O)(=O)N([C@@H](C)CO)C[C@@H]1C	49*
CN1C(=O)c2cc(NC(=O)Nc3ccccc3F)ccc2OC[C@@H]2O[C@@H](CC(=O)NCc3ccc(-c4ccccc4)cc3)CC[C@H]21	48*
SMILES	miR122 inh
CC(C)CC#Cc1cnc2c(c1)C(=O)N([C@H](C)CO)C[C@H](C)[C@H](CN(C)C(=O)Cc1ccccc1)O2	4
C[C@H](CO)N1C[C@H](C)[C@@H](CN(C)C(=O)C2CCOCC2)Oc2ncc(-c3ccncc3)cc2C1=O	3
CCCC#Cc1cnc2c(c1)C(=O)N([C@H](C)CO)C[C@H](C)[C@H](CN(C)C(=O)C1CC1)O2	-12
COc1cccc(-c2cnc3c(c2)C(=O)N([C@@H](C)CO)C[C@@H](C)[C@@H](CN(C)C(=O)CC2CC2)O3)c1	1
C[C@H](O)C#Cc1ccc2c(c1)O[C@@H](CN(C)Cc1cncnc1)[C@@H](C)CN([C@H](C)CO)S2(=O)=O	4
C[C@@H]1CN([C@H](C)CO)C(=O)c2cc(-c3cncnc3)cnc2O[C@H]1CN(C)Cc1ccccc1	-2
CCS(=O)(=O)Nc1ccc2c(c1)C(=O)N(C)C[C@@H](OC)[C@@H](C)CN[C@@H](C)CO2	0
CNC(=O)C[C@H]1CC[C@@H]2[C@H](COc3ccc(NC(=O)c4cccc(OC)c4)cc3C(=O)N2C)O1	83*
CCC(=O)N(C)C[C@H]1Oc2ncc(C#C[C@@H](C)O)cc2C(=O)N([C@H](C)CO)C[C@@H]1C	-4
COc1ccc(NC(=O)N2CCCCN3[C@H](CO)[C@H](c4ccc(C#CCC(C)C)cc4)[C@H]3C2)cc1	34*
CO[C@@H]1CN(C)C(=O)c2cc(NC(=O)Nc3ccccc3)ccc2OC[C@H](C)NC[C@@H]1C	-2
CC(C)C(=O)Nc1ccc2c(c1)C(=O)N(C)[C@H]1CC[C@H](CC(=O)NCCc3ccccc3)O[C@H]1CO2	53*
